This note sets out measurements from PubChem BioAssay (NCI).

Several values for one entry are separate records, joined by “and”; a condition that tells them apart may be missing. Equal entries are not always repeated. About 79,000 compounds went through this panel and 15% of them were active in at least one assay; those are over-represented in the sample as a whole. Activity calls are given as the source filed them. Cut-off read from the data, not from the text of the source: active = growth inhibition above about 70%; inactive = the rest.

A short description of assay [1]: NCI Yeast Anticancer Drug Screen. Data for the rad50 strain (AID 155).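 Note: 0% = growth of vehicle-only cultures of the same strain.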 The note with it: S. cerevisiae rad50 strain growth inhibition; at 50.0 µM; stronger effect = higher value. The gist of the method: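 Genetically altered yeast (DNA repair pathway); compound treatment; growth inhibition vs vehicle ctrl.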
Assay [2] is described as follows: NCI Yeast Anticancer Drug Screen. Data for the mec2-1 strain (AID 157). The following applies: S. cerevisiae mec2-1 strain, at 50.0 µM, stronger effect = higher value. The gist of the method: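 Test agents were screened against the mec2-1 yeast strain, with defined DNA repair or cell cycle alteration. Growth was scored as inhibition against vehicle-only controls.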
A short description of assay [3]: NCI Yeast Anticancer Drug Screen. Data for the sgs1 mgt1 strain (AID 161).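 Note: 0% = growth of cultures given vehicle only.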 The following applies: S. cerevisiae sgs1 mgt1 strain, at 50.0 µM, stronger effect = higher value. The gist of the method:
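Mutant yeast exposed to compound; growth scored against vehicle-only wells.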

A short description of assay [4]: NCI Yeast Anticancer Drug Screen. Data for the cln2 rad14 strain (AID 165).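 Note: 0% = growth equal to vehicle treated cultures.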 The note with it: S. cerevisiae cln2 rad14 strain, at 50.0 µM, stronger effect = higher value. The procedure, abridged:
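Growth of compound-exposed yeast (cln2 rad14 genotype) measured and expressed as inhibition relative to vehicle.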

Assay [5] is described as follows: NCI Yeast Anticancer Drug Screen. Data for the bub3 strain (AID 167). The following applies: S. cerevisiae bub3 mutant strain, at 50.0 µM, stronger effect = higher value. The gist of the method: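 Yeast carrying a defined mutation is treated with each compound, and growth is compared with that of vehicle-exposed cells to give inhibition.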
Assay [6] in a line: NCI Yeast Anticancer Drug Screen. Data for the mlh1 rad18 strain (AID 175). The following applies: S. cerevisiae mlh1 rad18 strain growth inhibition; at 50.0 µM; stronger effect = higher value. The gist of the method: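 In this whole-cell yeast screen, a strain with altered DNA damage repair is challenged with compound, and its growth is measured against matched vehicle-treated controls.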

Regarding `CC[N+](C)(CC)CCC(C(=O)NC)(c1ccccc1)c1ccccc1`, the growth inhibition in assay [1] is -2.45% (inactive); in assay [2], -1.35% (inactive); in assay [3] it was -22.8% (inactive); in assay [4] it was -34.6% (inactive); in assay [5], 0.05% (inactive); in assay [6], -19.1% (inactive).
Turning to `NC(=O)C1(Cl)CCCCC1`, the growth inhibition was -11.8% (inactive) in assay [1]; -22.8% (inactive) in assay [2]; -20.8% (inactive) in assay [3]; -11.2% (inactive) in assay [4]; -6.1% (inactive) in assay [5]; -6.25% (inactive) in assay [6].
For `O=P1(CCBr)NCCCO1` (stereo not drawn), the growth inhibition was -5.25% (inactive) in assay [1]; 14.6% (inactive) in assay [2]; -3.6% (inactive) in assay [3]; -59.4% (inactive) in assay [4]; -10.4% (inactive) in assay [5]; 7.5% (inactive) in assay [6].
Turning to `CCOP(=O)(CCC[N+](=O)[O-])OCC`, the growth inhibition was -12.1% (inactive) in assay [1]; -11.9% (inactive) in assay [2]; -18.7% (inactive) in assay [3]; -15.8% (inactive) in assay [4]; 1.35% (inactive) in assay [5]; -7.65% (inactive) in assay [6].
As for `CCC1(CCNC(=O)CNC(C)=O)C(=O)NC(=O)NC1=O`, the growth inhibition in assay [1] was 3.3% (inactive); in assay [2] it was -6.45% (inactive); in assay [3], 10.2% (inactive); in assay [4], -45.1% (inactive); in assay [5] it was 10.9% (inactive); in assay [6], 10.2% (inactive).
Regarding `CCCCCCCCCC[C@@H](O)[C@@H]1CC[C@@H]([C@@H]2CC[C@@H]([C@@H](O)CCCCCCCCCC[C@H](O)CC3=CC(C)OC3=O)O2)O1` (stereo partly drawn), the growth inhibition in assay [1] was -3.45% (inactive); in assay [2], -0.4% (inactive); in assay [3], 18.8% (inactive); in assay [4], 31% (inactive); in assay [5] it was -11.7% (inactive); in assay [6] it was -21.9% (inactive).
Take `Cc1cc(N(CCCl)CCCl)ccc1C1N(Cc2ccc(N(C)C)cc2)CCN1Cc1ccc(N(C)C)cc1`: the growth inhibition is 13.5% (inactive) in assay [1]; 1.55% (inactive) in assay [2]; 16.4% (inactive) in assay [3]; -3.4% (inactive) in assay [4]; 1.6% (inactive) in assay [5]; 18.6% (inactive) in assay [6].
For `CC1(C)SC2C(NC(=O)Cc3ccccc3)C(=O)N2C1C(=O)O` (stereo not drawn), the growth inhibition in assay [1] is 1.45% (inactive); in assay [2], -16.6% (inactive); in assay [3] it was -22.4% (inactive); in assay [4] it was -97.3% (inactive); in assay [5] it was -36.1% (inactive); in assay [6], -9.6% (inactive).
In the case of `CC1C2Cc3ccc(O)cc3C1(C)CCN2CCC(=O)c1ccccc1` (stereo not drawn), the growth inhibition was -8.85% (inactive) in assay [1]; 1.4% (inactive) in assay [2]; -7.3% (inactive) in assay [3]; 18.2% (inactive) in assay [4]; 5.6% (inactive) in assay [5]; 9.55% (inactive) in assay [6].
On to `CC(C)(C1CCC(O)CC1)C1CCC(O)CC1` (stereo not drawn), for which the growth inhibition in assay [1] is 19.5% (inactive) and 13.4% (inactive); in assay [2], -19.5% (inactive) and -13.6% (inactive); in assay [3] it was -12.2% (inactive) and -21.9% (inactive); in assay [4] it was -12.6% (inactive) and -17.6% (inactive); in assay [5], -5.75% (inactive) and -21.8% (inactive); in assay [6] it was 31.4% (inactive) and 16.1% (inactive).
For the molecule `COP(=O)(OC)C(=O)c1ccccc1`, the growth inhibition is -11.6% (inactive) in assay [1]; -17.2% (inactive) in assay [2]; -7.8% (inactive) in assay [3]; -31.9% (inactive) in assay [4]; -23.8% (inactive) in assay [5]; -16.1% (inactive) in assay [6].
With `CCCCNCCc1cccnc1`, the growth inhibition in assay [1] was 33.5% (inactive); in assay [2], 13.8% (inactive); in assay [3], 20.8% (inactive); in assay [4], 23.7% (inactive); in assay [5], 0.8% (inactive); in assay [6] it was 15.9% (inactive).
As to `Cc1csc2n/c(=N/[N+](=O)[O-])sn12`, the growth inhibition in assay [1] was 51.5% (inactive); in assay [2], 26.9% (inactive); in assay [3], 46.8% (inactive); in assay [4], -12.5% (inactive); in assay [5] it was 50.4% (inactive); in assay [6], 44.1% (inactive).
Take `CC12CCC(=O)C=C1CCC1C2CCC2(C)C(OC(=O)C34C=CC(=O)C3C3C=CC4CC3)CCC12` (stereo not drawn): the growth inhibition in assay [1] was 31.4% (inactive); in assay [2] it was -1.2% (inactive); in assay [3], 14.3% (inactive); in assay [4], 22.6% (inactive); in assay [5], -4.45% (inactive); in assay [6], 19.2% (inactive).
Take `C#CCOC(C(=O)OC1CCN(C)CC1)(c1ccccc1)c1ccccc1`: the growth inhibition is -3.5% (inactive) in assay [1]; -11.8% (inactive) in assay [2]; -6.45% (inactive) in assay [3]; -36.9% (inactive) in assay [4]; 0.3% (inactive) in assay [5]; -1.95% (inactive) in assay [6].
As to `O=c1c2ccccc2oc2ccccc12` (tested in a mixture with another compound), the growth inhibition in assay [1] is 18.9% (inactive); in assay [2] it was 17.7% (inactive); in assay [3], 11.7% (inactive); in assay [4], 10.2% (inactive); in assay [5] it was 23.2% (inactive); in assay [6], 17.1% (inactive).
As to `CN(C)C(=O)C(Cl)Cl`, the growth inhibition in assay [1] is -0.75% (inactive); in assay [2] it was 7.3% (inactive); in assay [3], -4% (inactive); in assay [4] it was -7.25% (inactive); in assay [5], 12.8% (inactive); in assay [6], 2.25% (inactive).
On to `CCCC(C)c1ccc(SOO)cc1.[Fe]` (stereo not drawn), for which the growth inhibition in assay [1] is 19.9% (inactive); in assay [2], 4.05% (inactive); in assay [3], -13.7% (inactive); in assay [4] it was -17.5% (inactive); in assay [5], 8.5% (inactive); in assay [6] it was -6.6% (inactive).
With `CCC(Br)(CC)C(N)=O`, the growth inhibition in assay [1] is -33.5% (inactive); in assay [2] it was -5.4% (inactive); in assay [3], -26.1% (inactive); in assay [4] it was -89.7% (inactive); in assay [5], -28.1% (inactive); in assay [6], -27.9% (inactive).
On to `CC[CH2][Sn](=[O])[CH2]c1ccccc1`, for which the growth inhibition in assay [1] was 11.9% (inactive); in assay [2], 24.6% (inactive); in assay [3], 13.6% (inactive); in assay [4], 8.9% (inactive); in assay [5] it was 17.5% (inactive); in assay [6] it was -44.5% (inactive).
As for `CCCCC(CC)C(=O)O` (stereo not drawn), the growth inhibition in assay [1] was -12.6% (inactive) and 33.9% (inactive); in assay [2] it was -0.3% (inactive) and 11.5% (inactive); in assay [3] it was -1.65% (inactive) and -1.3% (inactive); in assay [4] it was 0.2% (inactive) and 6% (inactive); in assay [5], -13.7% (inactive) and 6.6% (inactive); in assay [6] it was -10.7% (inactive) and 7% (inactive).
As to `CCCCCCCCCCCCCCC(=O)[O][Hg][c]1ccccc1`, the growth inhibition in assay [1] was 99.2% (active); in assay [2] it was 98.9% (active); in assay [3] it was 99.5% (active); in assay [4] it was 99% (active); in assay [5], 99.2% (active); in assay [6], 99.1% (active).
On to `CC(C)CCC[C@@H](C)[C@H]1CC[C@H]2[C@@H]3CC=C4C[C@@H](OC(=O)F)CC[C@]4(C)[C@H]3CC[C@]12C`, for which the growth inhibition in assay [1] was 19.9% (inactive); in assay [2], 20.6% (inactive); in assay [3] it was 42.5% (inactive); in assay [4] it was 35.9% (inactive); in assay [5] it was 26.9% (inactive); in assay [6] it was 33.7% (inactive).
